Source: PMC5540273 (PLoS ONE, 2017)

Tests used:
Conditions in all cases: concentration: 1 μM, replicates: in singlicate; n = 1
[1] = tested on: BRSK2
[2] = tested on: BTK
[3] = tested on: BUB1
[4] = tested on: CAMK1B
[5] = tested on: CAMK1D
[6] = tested on: CAMK1G
[7] = tested on: CAMK1
[8] = tested on: CAMK2A
[9] = tested on: CAMK2B
[10] = tested on: CAMK2D
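Also: KINOMEscan kinase panel screen.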

| Compound | %Inh [1] [%] | %Inh [2] [%] | %Inh [3] [%] | %Inh [4] [%] | %Inh [5] [%] | %Inh [6] [%] | %Inh [7] [%] | %Inh [8] [%] | %Inh [9] [%] | %Inh [10] [%] |
| --- | --- | --- | --- | --- | --- | --- | --- | --- | --- | --- |
| Cc1ccccc1COc1cc(-n2cnc3cc(Cl)ccc32)sc1C(N)=O [GW813349] | 2 | 18 | 0 | 0 | 5 | 0 | 0 | 0 | 0 | 0 |
| C[C@@H]1CC[C@H](C(=O)NC2CCCCC2)CN1c1cc(-c2ccc3c(N)n[nH]c3c2)nc(N)n1 [GSK2291363] | 10 | 0 | 48 | 2 | 29 | 22 | 35 | 4 | 16 | 18 |
| CN1C(=O)C(Nc2cc(Cl)c(O)c(Cl)c2)=C(c2ccc(Cl)cc2)C1=O [SB-404321] | 0 | 0 | 12 | 25 | 0 | 0 | 0 | 0 | 0 | 0 |
